# Shown are actives, neighbours in structure and some others; about 22% of the full set was active somewhere.
# Cycloheximide cs = counter-screen hit for Shiga toxin inhibitors, cycloheximide | cell reporter, cycloheximide protein synthesis inhibition counterscreen | max response, % | actives 12% (n = 300,000); in the data active = max response mostly above about 13%, no sharp cut-off; inactive = mostly below about 14%; note: read at 38.3 µM for the half of the compounds with a filed dose; 0% is about no effect
# Pf growth 96h = P. falciparum growth inhibition at 96 hour, primary screen for plastid delayed-death inhibitors. P. falciparum luciferase reporter growth, 96 h. Potency, µM (top dose mostly 28.7 µM), for inactives: at the highest dose activity change, negative = inhibition, usual class: inhibitors. actives 6.9% (n = 320,000); note: potency is the fitted concentration of half-maximal effect; % is set by controls: 0 for no effect and ±100 for the full control effect
#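 P. falciparum expressing integrated firefly luciferase, in erythrocytes at 2% hematocrit, 0.05% parasitemia, incubated with compounds 96 h at 37 C, 5% CO2. Growth inhibition read as loss of luminescence; two-generation exposure targets delayed-death apicoplast inhibitors.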
# Shiga toxin inh = inhibitors of Shiga toxin in Vero cells; inhibition, % at 38.7 µM; Vero cells, Shiga toxin protein synthesis inhibition reporter; actives 9.2% (n = 290,000); AID 2315; in the data active = inhibition mostly above about 28%, no sharp cut-off; inactive = mostly below about 43%; note: 0% is about no effect
# Pf growth 48h = inhibits P. falciparum growth in the first generation, 48 h. P. falciparum luciferase growth in erythrocytes, 48 h. Potency, µM (top dose mostly 28.7 µM), without a hit: top-dose activity change, negative = inhibition, usual class: inhibitors. actives 5.9% (n = 310,000); note: potency is the fitted concentration of half-maximal effect; % is set by controls: 0 for no effect and ±100 for the full control effect
#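 In quantitative HTS format, infected erythrocytes bearing luciferase-reporter parasites were treated for a single generation at 37 C. Luminescence after adding detection reagent served as the growth measure.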
# LmPK inh = blocks Leishmania mexicana pyruvate kinase activity | Q27686 | actives 0.37% (n = 290,000) | AID 1721 | purified LmPK, Kinase-Glo ATP luminescence, 1 h | Potency, µM (doses to about 57.5 µM), without a hit: top-dose activity change, negative = inhibition, most hits filed as inhibitors; note: potency is the fitted concentration of half-maximal effect; % is set by controls: 0 for no effect and ±100 for the full control effect
# Target sequence (Q27686 whole entry, looked up): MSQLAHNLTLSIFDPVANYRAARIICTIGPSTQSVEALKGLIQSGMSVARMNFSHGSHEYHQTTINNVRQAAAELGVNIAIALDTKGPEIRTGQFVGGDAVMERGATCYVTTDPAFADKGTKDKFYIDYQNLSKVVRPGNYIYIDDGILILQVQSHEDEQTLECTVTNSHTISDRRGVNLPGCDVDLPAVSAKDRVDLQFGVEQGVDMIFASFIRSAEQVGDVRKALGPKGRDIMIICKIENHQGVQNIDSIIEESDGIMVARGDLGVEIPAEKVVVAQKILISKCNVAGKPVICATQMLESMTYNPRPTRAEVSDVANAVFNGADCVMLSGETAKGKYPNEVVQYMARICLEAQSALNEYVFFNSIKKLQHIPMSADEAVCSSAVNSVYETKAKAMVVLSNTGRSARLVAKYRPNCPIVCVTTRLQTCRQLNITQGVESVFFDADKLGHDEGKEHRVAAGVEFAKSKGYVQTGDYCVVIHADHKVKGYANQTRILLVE
#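 Purified LmPK (0.1 nM) converted ADP (0.1 mM) to ATP with PEP (0.5 mM) in imidazole buffer pH 7.2 with KCl and MgCl2, 1 h at room temperature. ATP was read by Kinase-Glo luminescence; data normalized to uninhibited and no-enzyme controls.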
# * = called active by the depositor; ? = inconclusive; / = no result given; [ ] = remark or other dose. Unless noted, calls come from the whole dose curve; as a rule, active = well fitted inhibition curve with a large enough effect; inconclusive = small, poorly fitted or top-dose-only effect, or another doubt; inactive = no such curve, though single readings can be large or run the other way.
SMILES,Cycloheximide cs,Pf growth 96h,Shiga toxin inh,Pf growth 48h,LmPK inh
O=C(NCc1cccs1)c1ccccc1,-3.0,-15.5%,-1.4,/,2.2%
O=C(CN1CCCc2ccccc21)N/N=C/c1ccc(O)cc1O,25.5*,8.6%,71.0*,70.6%,-2.2%
NS(=O)(=O)c1ccc(NS(=O)(=O)c2ccc(NC(=O)C3CC3)cc2)cc1,0.5,148.4%,-17.2,?,-6.5%
CN(Cc1nc(-c2ccc(Cl)cc2)no1)C(=O)c1ccc2c(c1)OCO2,/,-16.8%,/,5.5%,/
CCOC(=O)c1cc2ccc(OC)cc2oc1=O,18.4*,65.9%,65.6*,11.6%,-28.9%
COc1cc(OC)cc(C(=O)NC(C(=O)Nc2ccc3c(c2)OCO3)C(C)C)c1 (stereo not given),/,-64.7%,/,?,/
CCOC(=O)c1ccc(Oc2coc3cc(O)ccc3c2=O)cc1,32.7,2.94µM*,-6.6,11.7%,6.5%
O=C(Nc1ccc(F)cc1)N(Cc1ccco1)Cc1cc2cc3c(cc2[nH]c1=O)OCO3,-1.5,?,-12.6,10.4µM*,2.1%
CC(/C=C/c1ccc(Cl)o1)=C\C(=O)O,1.0,1.47µM*,26.4,14.1%,-11.1%
CCOC(=O)c1c(NC(=O)CSC(=S)N2CCOCC2)sc(C)c1C,-1.3,?,-4.4,?,2.5%
C/C(=N\NC(=S)NC1CCCCC1)c1cccc(Br)c1,1.3,0.465µM*,-8.9,1.04µM*,4.1%
CCn1nc(C)c(CN2CCC(Oc3ccc(C(=O)N4CCCC4)cc3)CC2)c1C,-2.1,?,-1.8,5.9%,-0.4%
CCOc1ccc(N2CC(NS(=O)(=O)c3cccs3)CC2=O)cc1 (stereo not given),/,4.9%,/,-9.7%,/
C/C=C/C(=O)N1CC2(CC(c3cccc(NC(=O)COc4ccc(Cl)cc4)c3)=NO2)C[C@@H]1C(N)=O (stereo not given in full),4.0,5.22µM*,13.9,13.1µM*,1.1%
CC#CCN1c2ccccc2[C@]23C[C@@H](C(=O)OC)N=C2NC(C(=O)OC)=C(C(=O)OC)[C@H]13,1.2,0.0%,0.7,-3.4%,-1.9%[11.5 µM]
C[C@@H](C(=O)Nc1ccc2ccccc2c1)[C@H]1C[C@]1(C)[C@H](NS(=O)(=O)c1ccccc1)c1ccccc1,-2.5,?,10.7,1.04µM*,2.1%
CS(=O)(=O)N1CCN(c2ccccc2NC(=O)c2cc3ccccc3o2)CC1,-5.0,23.3%,-8.0,?,0.7%
CC(C)Cn1c(N)c(C(=O)COC(=O)CCc2nc3ccccc3s2)c(=O)n(C)c1=O,7.2,15.2%,1.9,20.6%,2.4%
Cc1cc(C)cc(OC(=O)CCN2C(=O)c3ccccc3C2=O)c1,-0.8,?,7.8,?,-2.8%
Clc1ccc(CCNc2ncnc3c2nnn3Cc2ccccc2)cc1,-2.0,?,-2.8,-12.2%,-0.1%
CC(C)C(c1nnnn1CCc1ccccc1)N1CCC(C(N)=O)CC1 (stereo not given),-2.8,28.5%,-6.4,11.5%,5.6%
COc1cc(NC(=O)C2CC(=O)NC3=C2C(=O)CCC3)c(OC)cc1Cl (stereo not given),-2.3,?,-7.5,28.7%,-4.3%
O=C(CCc1ccccc1)Nc1cccnc1Cl,17.6*,70.5%,40.3,55.5%,-14.4%
Cc1nc(SCc2ccc([N+](=O)[O-])cc2)n[nH]1,5.9*,?,/,15.3%,12.2%
CCn1c(=O)n(CC)c2cc(N3CCCC3)c(NC(=O)c3cccc(C)c3)cc21,6.0,?,-4.4,0.0%,5.3%
SMILES,Cycloheximide cs,Pf growth 96h,Shiga toxin inh,Pf growth 48h,LmPK inh
COc1ccccc1NC(=S)NC1CCC(CC2CCC(NC(=S)Nc3ccccc3OC)CC2)CC1 (stereo not given),13.4,8.28µM*,-0.8,11.7µM*,2.4%
Nc1ccc(Nc2ccccc2)c(Cl)c1,26.6*,/,52.3*,73.9%,1.3%
O=C(c1cccc2ccccc12)C1CCCN(C(=O)c2ccc(N3CCOCC3)cc2)C1 (stereo not given),21.7,-0.6%,40.5,?,3.8%
COCCCNC(=O)c1ccc2c(=O)n(Cc3ccc(OC)cc3)c(=O)[nH]c2c1,5.2,?,-3.9,-29.2%,10.2%
O=C(Nc1ccccc1OC(F)F)c1ccc(F)cc1,7.7,38.9%,12.4,-9.1%,-1.8%
CSc1ccc(-c2nnn(CC(=O)NCc3ccccc3)n2)cc1,11.0*,/,10.6,19.5%,2.7%
O=c1c2cc(N3CCOCC3)ccc2[nH]c(=S)n1Cc1cccc(Cl)c1,-3.6,?,-11.2,9.2%,-1.0%
CCOC(=O)CNc1nc(C#N)nc(N2CCOCC2)n1,-3.0,37.2%,18.9,?,-4.5%
COCC(=O)N1CCc2nc(COc3ccccc3)c3c(c2C1)CO[C@@H](C)C3,/,/,/,/,-0.5%[11.5 µM]
COc1cccc(N2CCN(c3ncccn3)CC2)c1,59.6*,/,44.6*,97.6%,-5.1%
CCN(CC(=O)N1CCCCCC1)S(=O)(=O)c1ccc(C)cc1,-4.1,7.38µM*,-2.4,-15.3%,-3.2%
Cc1ccc(C(=O)NNc2c3ccccc3nc3ccccc23)cc1,41.4*,-21.6%,85.1*,13.1µM*,-4.7%
O=C(COC(=O)c1cccs1)NC1CCCCC1,42.6*,/,94.3*,0.2%,-2.4%
COc1cccc(NC(=O)c2ccc(NC(=O)C3CC(=O)OC34CCCCC4)cc2)c1 (stereo not given),-8.6,?,-11.7,?,2.8%
C=C(Br)Cn1c(CC)nc2ccccc21,-2.3,?,4.0,35.7%,-3.7%
O=C(COc1ccc(/C=N/NS(=O)(=O)c2ccccc2)cc1)Nc1ccccc1,21.0*,?,60.2,44.7%,3.0%
Cn1nc(C(=O)N2CCN(S(=O)(=O)c3ccc(Cl)cc3)CC2)c2ccccc2c1=O,/,?,/,-28.8%,/
CC(C)[C@H]1COCCS(=O)(=O)N1Cc1cccc(Cl)c1,-1.9,?,-4.0,11.5%,-6.7%
Cc1cc(C)n(Cc2cccc(C(=O)N/N=C/c3ccncc3)c2)n1,18.2,0.7%,-12.5,-5.8%,-8.6%
CC(=O)Nc1ccc(NC2=C/C(=N/S(=O)(=O)c3cccs3)c3ccccc3C2=O)cc1,17.0,103.9%,5.1,0.147µM*,-22.0%
CN(C)c1ccc(/C=C/c2ccc3ccccc3[n+]2C)cc1,19.0*,?,22.5,0.828µM*,14.1µM*
O=C1/C(=C/c2ccc(Cl)cc2)SC(=S)N1CCC(=O)N1CCCCC1CCO (stereo not given),-18.4,13.1µM*,7.2,-9.1%,-7.2%
Nc1ncc(Br)cc1S(=O)(=O)NCCC(=O)N1CCN(c2ccccn2)CC1,-6.3,5.8%,-21.7,11.7µM*,-0.4%
COC(=O)c1sc(NC(=O)C(C)C)c(C(=O)OC)c1C,40.4*,?,15.9,9.0%,-1.3%
NC1=NC(=Nc2ccc(S(N)(=O)=O)cc2)c2ccccc21,-2.1,11.4%,13.9,12.8%,0.5%
COc1cccc(-c2noc(-c3ccc(Cl)nc3)n2)c1,30.1*,107.7%,83.4*,0.0%,4.2%
COc1ccccc1C(=O)Nc1ccc2c(c1)nc(CCNC(=O)c1ccco1)n2C,5.7,3.3%,15.5,?,-0.8%
COC(=O)C1=C(C)N(Cc2ccco2)C(=O)N[C@@H]1c1ccco1,/,/,/,/,-3.3%[11.5 µM]
O=C(CN1CCN(Cc2ccccc2)CC1)N/N=C/C=C/c1ccccc1[N+](=O)[O-],7.8,36.7%,-6.3,4.1%,2.5%

# From PubChem
